In PubChem BioAssay (Tox21):
Records with an inconclusive call do not appear. The source made the active and inactive calls. Unless noted, calls come from the whole dose curve; as a rule, active = well fitted curve in the direction sought with a large enough effect in the repeat runs; inconclusive = weak or mixed curves; inactive = no such curve, though single readings can be large; an effect the other way counts as inactive or inconclusive.

Tests used:
[1] = biological target: Progesterone receptor (Homo sapiens) (UniProt P06401); experiment: qHTS assay to identify small molecule agonists of the progesterone receptor (PR) signaling pathway (AID 1346784; calls by dose curve; note: nearly all actives have a fitted effect of over 30% in size)
Outline: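 PR-UAS-bla HEK 293T cells (beta-lactamase reporter under UAS) in 2% charcoal-stripped FBS, dosed with 23 nL compound after 6 hr, incubated 16hr at 37C. LiveBLAzer B/G FRET substrate added, fluorescence read after 2 hours.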

[2] = qHTS assay to identify small molecule antagonists of the progesterone receptor (PR) signaling pathway - cell viability counter screen (AID 1346798); note: nearly all actives have a fitted effect of over 50% in size; note: potency is the fitted concentration of half-maximal effect
Outline: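 PR-UAS-bla HEK293T cells, 3,000/well in 2% charcoal-stripped FBS medium, dosed with compounds plus R5020 agonist and incubated 16 h at 37C. Viability then measured in the same wells by CellTiter-Glo luminescence after 30 min at RT.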

[3] = qHTS assay to identify small molecule antagonists of the TGF-beta/Smad signaling pathway - cell viability counter screen (AID 1346824); note: nearly all actives have a fitted effect of over 50% in size
Outline: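 SBE-bla HEK 293T cells were plated overnight at 37 C, then given compounds in DMSO plus TGF-beta1 (added as 0.25 ng/mL solution) for 5 hr. After the bla read, CellTiter-Glo was added to the same wells and luminescence read after 30 min at room temperature.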

[4] = qHTS assay to identify small molecule agonists of the TGF-beta/Smad signaling pathway - cell viability counter screen (AID 1346829); note: top concentration of the series differs between compounds; nearly all actives have a fitted effect of over 45% in size
Outline: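 In parallel with the Smad reporter read, viability of HEK 293T cells stably carrying SBE-bla is quantified by ATP luminescence following 5 hr compound treatment.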

[5] = qHTS assay to identify small molecule agonists of the TGF-beta/Smad signaling pathway (AID 1346859; active = well fitted activation curve with a large enough effect in the signal ratio in the repeat runs, not every such curve was filed as active; the % refers to the signal ratio; note: series mostly up to about 77 µM)
Outline: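 SBE-bla HEK293T cells plated overnight, then compound exposure for 5 h at 37 C. Beta-lactamase reporter read with LiveBLAzer B/G FRET substrate after 2 h at room temperature, fluorescence at 405 nm excitation, 460/530 nm emission.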

[6] = biological target: Thyrotropin-releasing hormone receptor (Homo sapiens) (UniProt P34981); experiment: qHTS assay to identify small molecule agonists of the thyrotropin-releasing hormone receptor (TRHR) signaling pathway (AID 1346891; calls by dose curve; note: series mostly up to about 58 µM)
Outline: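 HEK293 cells expressing TRHR plated 18 h at 37 C/5% CO2, calcium dye-loaded 2 h at 37 C, then compound added (agonist mode); kinetic calcium fluorescence read 3 min at 1 s intervals; 15 concentrations in triplicate.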

[7] = Human pregnane X receptor (PXR) small molecule agonists, qHTS cell viability counter screen (AID 1346977); note: nearly all actives have a fitted effect of over 50% in size; note: potency is the fitted concentration of half-maximal effect
Outline: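 PXR-Luc HepG2 cells (2,000/well, 5% charcoal-stripped FBS) preincubated 5 hr, then exposed to compounds 24 hr at 37 C. Viability read in the same wells by CellTiter-Fluor fluorescence, reagent added at 23 hr, 1 hr incubation.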

[8] = Caspase-3/7 induction in HepG2 cells by small molecules, qHTS assay (AID 1346978); note: nearly all actives have a fitted effect of over 15% in size
Outline: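 Wild-type HepG2 cells (2,000/well) were settled 5 h at 37 C, 5% CO2, then exposed to compounds in DMSO for 17 h. Caspase-3/7 activity was read by luminescence 30 min after adding Caspase-Glo 3/7 reagent at room temperature.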

[9] = Caspase-3/7 induction in CHO-K1 cells by small molecules, qHTS cell viability counter screen (AID 1346979); note: nearly all actives have a fitted effect of over 35% in size; note: potency is the fitted concentration of half-maximal effect
Outline: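 Wild-type CHO-K1 cells (1,500/well) treated with compound after 5 h plating; after 16 h at 37C, viability read as CellTiter-Fluor fluorescence following 1 h reagent incubation, in the same wells as the caspase read.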

[10] = Caspase-3/7 induction in CHO-K1 cells by small molecules, qHTS assay (AID 1346980); note: nearly all actives have a fitted effect of over 15% in size
Outline: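 Wild-type cells were seeded at 1,500 per well and settled 5 hr at 37 C, 5% CO2, then exposed to DMSO-dissolved compounds for 17 hr. Caspase-Glo 3/7 reagent was added, and luminescence was read after 30min at room temperature.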

[11] = Caspase-3/7 induction in HepG2 cells by small molecules, qHTS cell viability counter screen (AID 1346981); note: series mostly up to about 92 µM; nearly all actives have a fitted effect of over 30% in size
Outline: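 Multiplexed with the caspase-3/7 assay: HepG2 cells, 16 hr compound treatment, CellTiter-Fluor viability detection by fluorescence.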

[12] = biological target: Nuclear receptor subfamily 1 group I member 2 (Homo sapiens) (UniProt O75469); experiment: Human pregnane X receptor (PXR) small molecule agonists, qHTS assay (AID 1346982); note: nearly all actives have a fitted effect of over 35% in size; note: potency is the fitted concentration of half-maximal effect
Outline: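 We seeded PXR-Luc HepG2 cells in assay medium containing 5% charcoal-stripped FBS, added compounds 5 hr later, incubated 24 hr, and read luminescence with ONE-Glo reagent.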

[13] = biological target: Acetylcholinesterase (Homo sapiens) (UniProt P22303); experiment: Acetylcholinesterase (AChE) small molecule antagonists: colormetric cell-based qHTS assay (AID 1347395; calls by dose curve; note: nearly all actives have a fitted effect of over 30% in size)
Outline: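 SH-SY5Y cells attached overnight, exposed to compound 30 min at 37 C, then given DTNB/acetylthiocholine; after 90 min at 37 C, colorimetric thiocholine read gives cellular AChE activity.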

[14] = qHTS assay to identify small molecule agonists of the progesterone receptor (PR) signaling pathway - cell viability counter screen (AID 1346799; calls by dose curve; note: nearly all actives have a fitted effect of over 45% in size)
Outline: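 Counter screen in the PR-UAS-bla HEK293T wells (2% charcoal-stripped FBS, 16 h compound exposure at 37 C) after the bla read. CellTiter-Glo added, 30 min at room temperature, luminescence read as cell viability.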

[15] = biological target: Progesterone receptor (Homo sapiens) (UniProt P06401); experiment: qHTS assay to identify small molecule antagonists of the progesterone receptor (PR) signaling pathway (AID 1346795; active = well fitted inhibition curve with a large enough effect in the signal ratio in the repeat runs, not every such curve was filed as active; the % refers to the signal ratio; note: potency is the fitted concentration of half-maximal effect)
Outline: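 PR-UAS-bla HEK293T cells with beta-lactamase reporter under UAS control, in 2% charcoal-stripped FBS, treated with compounds plus 1 nM promegestone (R5020, final) for 16 hr at 37C. Read-out: FRET beta-lactamase substrate fluorescence after 2 hr at room temperature.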

[16] = biological target: Nuclear receptor subfamily 1 group I member 2 (Rattus norvegicus) (UniProt Q9R1A7); experiment: Rat pregnane X receptor (rPXR) activation by small molecules, qHTS assay (AID 1346983); conditions: rPXR luciferase reporter cells, One-Glo luminescence, 24 h; max activation: stronger effect = higher value; note: nearly all actives have a fitted effect of over 20% in size; note: potency is the fitted concentration of half-maximal effect
Outline: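 Cell-based rPXR luciferase reporter assay, 2,000 cells per well, rested 5hr at 37 C before compound addition in DMSO, then 24 hr at 37 C. One-Glo reagent was added and luminescence read after 30 min at room temperature.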

[17] = biological target: Nuclear receptor subfamily 1 group I member 2 (Homo sapiens) (UniProt O75469); experiment: CYP3A4 induction through human pregnane X receptor (PXR) by small molecules, qHTS assay (AID 1346984); note: nearly all actives have a fitted effect of over 40% in size
Outline: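 qHTS, concentration-response format: HepG2 DPX-2 line, PXR/CYP3A4-luc. Exposure 24 h, 37C. Substrate Luciferin-IPA 3uM final, 3 h. Detection One-Glo, 30 min RT.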

[18] = biological target: Nuclear receptor subfamily 1 group I member 2 (Homo sapiens) (UniProt O75469); experiment: Human pregnane X receptor (PXR) activation by small molecules, qHTS assay (AID 1346985); note: nearly all actives have a fitted effect of over 40% in size
Outline: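 DPX-2 cells (HepG2 co-transfected with a PXR response element and a CYP3A4-promoter luciferase construct) were seeded at 2,000 per well, rested 5 hr at 37C, then exposed to DMSO-dissolved compounds for 24 hr. Activation was read as luciferase luminescence.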

[19] = biological target: Thyrotropin-releasing hormone receptor (Homo sapiens) (UniProt P34981); experiment: qHTS assay to identify small molecule antagonists of the thyrotropin-releasing hormone receptor (TRHR) signaling pathway (AID 1346877; active = well fitted inhibition curve with a large enough effect in the repeat runs, not every such curve was filed as active; note: series mostly up to about 51 µM)
Outline: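 Screening used HEK293 cells engineered with TRHR, with a brief 5 min room-temperature compound exposure preceding addition of TRH to 1 nM. The read-out was kinetic calcium-dye fluorescence, concentration-response from 15 doses in triplicate.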
% is set by controls: 0 for no effect and ±100 for the full control effect.

Sequence of Nuclear receptor subfamily 1 group I member 2 (Rattus norvegicus) (Q9R1A7 whole entry, looked up): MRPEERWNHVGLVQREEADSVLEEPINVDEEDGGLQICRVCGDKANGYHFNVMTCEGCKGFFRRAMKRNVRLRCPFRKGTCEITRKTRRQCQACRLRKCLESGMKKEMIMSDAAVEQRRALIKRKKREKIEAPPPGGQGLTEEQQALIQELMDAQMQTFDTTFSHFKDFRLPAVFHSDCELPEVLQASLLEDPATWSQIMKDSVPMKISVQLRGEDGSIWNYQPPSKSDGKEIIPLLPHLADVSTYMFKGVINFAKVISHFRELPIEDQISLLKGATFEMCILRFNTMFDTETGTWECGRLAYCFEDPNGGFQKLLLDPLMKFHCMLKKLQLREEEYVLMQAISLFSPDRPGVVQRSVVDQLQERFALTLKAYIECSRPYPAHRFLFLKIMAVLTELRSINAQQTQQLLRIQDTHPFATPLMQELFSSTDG
Sequence of Thyrotropin-releasing hormone receptor (Homo sapiens) (P34981 whole entry, looked up): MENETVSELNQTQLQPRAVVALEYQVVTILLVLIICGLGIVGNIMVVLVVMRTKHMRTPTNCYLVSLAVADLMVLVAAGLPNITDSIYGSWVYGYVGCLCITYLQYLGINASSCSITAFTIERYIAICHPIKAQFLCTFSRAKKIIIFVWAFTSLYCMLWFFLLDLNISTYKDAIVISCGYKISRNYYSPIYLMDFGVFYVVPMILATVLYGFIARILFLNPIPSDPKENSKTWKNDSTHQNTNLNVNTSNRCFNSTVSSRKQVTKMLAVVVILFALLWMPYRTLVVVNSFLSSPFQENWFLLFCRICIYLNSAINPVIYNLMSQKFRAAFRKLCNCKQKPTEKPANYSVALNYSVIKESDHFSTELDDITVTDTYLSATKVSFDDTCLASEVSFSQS
Sequence of Acetylcholinesterase (Homo sapiens) (P22303 whole entry, looked up): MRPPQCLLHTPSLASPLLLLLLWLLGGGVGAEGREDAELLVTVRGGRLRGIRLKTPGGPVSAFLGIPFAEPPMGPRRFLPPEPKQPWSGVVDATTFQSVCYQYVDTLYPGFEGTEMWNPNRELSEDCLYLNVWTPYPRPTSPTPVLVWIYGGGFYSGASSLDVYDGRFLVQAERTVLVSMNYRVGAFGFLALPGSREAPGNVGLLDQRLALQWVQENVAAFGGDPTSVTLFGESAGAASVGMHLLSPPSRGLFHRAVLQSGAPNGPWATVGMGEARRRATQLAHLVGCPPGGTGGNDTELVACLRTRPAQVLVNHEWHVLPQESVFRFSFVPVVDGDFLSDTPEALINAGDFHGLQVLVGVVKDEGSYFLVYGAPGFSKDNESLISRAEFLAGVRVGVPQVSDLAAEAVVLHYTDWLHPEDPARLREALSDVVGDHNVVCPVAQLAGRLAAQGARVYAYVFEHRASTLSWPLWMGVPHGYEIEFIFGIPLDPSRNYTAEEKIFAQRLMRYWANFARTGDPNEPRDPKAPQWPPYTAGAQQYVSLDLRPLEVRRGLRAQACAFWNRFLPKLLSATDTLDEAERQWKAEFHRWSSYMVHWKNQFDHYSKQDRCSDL
Sequence of Nuclear receptor subfamily 1 group I member 2 (Homo sapiens) (O75469 whole entry, looked up): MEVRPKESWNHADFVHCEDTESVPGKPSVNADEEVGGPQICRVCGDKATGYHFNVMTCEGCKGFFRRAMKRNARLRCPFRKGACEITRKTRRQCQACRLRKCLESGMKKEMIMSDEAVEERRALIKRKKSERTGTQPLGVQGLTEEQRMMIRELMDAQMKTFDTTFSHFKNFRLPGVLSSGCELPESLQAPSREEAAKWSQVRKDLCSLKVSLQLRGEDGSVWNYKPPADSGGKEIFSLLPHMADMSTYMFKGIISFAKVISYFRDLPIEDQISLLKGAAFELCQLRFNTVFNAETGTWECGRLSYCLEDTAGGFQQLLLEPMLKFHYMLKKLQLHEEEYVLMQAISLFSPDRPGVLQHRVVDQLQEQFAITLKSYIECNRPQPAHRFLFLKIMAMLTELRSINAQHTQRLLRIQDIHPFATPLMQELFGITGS
Sequence of Progesterone receptor (Homo sapiens) (P06401 whole entry, looked up): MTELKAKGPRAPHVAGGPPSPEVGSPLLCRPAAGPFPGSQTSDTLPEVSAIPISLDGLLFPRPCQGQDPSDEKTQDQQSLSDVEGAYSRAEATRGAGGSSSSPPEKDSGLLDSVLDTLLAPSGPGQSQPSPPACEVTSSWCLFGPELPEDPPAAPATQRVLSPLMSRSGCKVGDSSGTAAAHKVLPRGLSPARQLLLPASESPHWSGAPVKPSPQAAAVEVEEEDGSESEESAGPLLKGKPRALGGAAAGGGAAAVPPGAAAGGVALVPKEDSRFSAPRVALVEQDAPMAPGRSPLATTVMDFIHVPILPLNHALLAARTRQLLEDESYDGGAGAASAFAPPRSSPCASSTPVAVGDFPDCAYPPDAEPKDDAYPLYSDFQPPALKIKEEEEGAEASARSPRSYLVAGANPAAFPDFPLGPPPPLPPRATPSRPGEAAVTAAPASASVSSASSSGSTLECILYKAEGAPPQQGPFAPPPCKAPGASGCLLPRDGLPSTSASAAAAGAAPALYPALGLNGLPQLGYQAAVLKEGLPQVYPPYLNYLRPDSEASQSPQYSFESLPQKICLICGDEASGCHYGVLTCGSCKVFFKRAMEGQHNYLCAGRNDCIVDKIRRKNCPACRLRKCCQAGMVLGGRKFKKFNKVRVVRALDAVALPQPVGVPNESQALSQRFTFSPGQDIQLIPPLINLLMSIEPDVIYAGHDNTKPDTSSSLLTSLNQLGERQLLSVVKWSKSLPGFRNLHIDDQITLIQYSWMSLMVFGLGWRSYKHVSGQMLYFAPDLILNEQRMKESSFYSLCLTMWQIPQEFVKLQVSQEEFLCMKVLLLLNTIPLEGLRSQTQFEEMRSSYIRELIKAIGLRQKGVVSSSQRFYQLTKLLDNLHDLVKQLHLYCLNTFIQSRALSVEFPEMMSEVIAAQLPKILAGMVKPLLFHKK

c1ccc(N2CCNCC2)cc1
inactive: Potency [1] | Potency [2] | Potency [3] | outcome [4] | outcome [5] | outcome [6] | Potency [7] | Potency [8] | Potency [9] | Potency [10] | Potency [11] | Potency [12] | Potency [13]

O=C1CN2CCOC2(c2ccccc2Cl)c2cc(Cl)ccc2N1 (configuration not stated)
inactive: Potency [2] | Potency [14] | Potency [3] | outcome [4] | outcome [5] | Potency [7] | Potency [8] | Potency [9] | Potency [10] | Potency [11] | Potency [13]

C[C@@H]1CN(C2CCC(C#N)(c3ccc(F)cc3)CC2)CC[C@]1(C(=O)O)c1ccccc1 (some centres not stated)
inactive: Potency [15] | Potency [2] | Potency [3] | outcome [4] | outcome [5] | Potency [7] | Potency [8] | Potency [9] | Potency [10] | Potency [11] | Potency [12] | max activation [16] -1.37% | Potency [17] | Potency [18] | Potency [13]

CC(Oc1ccc(Oc2ncc(C(F)(F)F)cc2Cl)cc1)C(=O)O (configuration not stated)
active: Potency [2] 7.7 µM
inactive: Potency [1] | Potency [3] | outcome [4] | outcome [5] | Potency [7] | Potency [8] | Potency [9] | Potency [10] | Potency [11] | Potency [12] | Potency [13]

CCOP(=S)(OCC)Oc1nc(Cl)n(C(C)C)n1
inactive: Potency [15] | Potency [2] | Potency [3] | outcome [4] | outcome [5] | outcome [19] | outcome [6] | Potency [8] | Potency [10] | Potency [11]

Cc1ncc2n1-c1ccc(Cl)cc1C(c1ccccc1F)=NC2
inactive: Potency [1] | Potency [3] | outcome [4] | outcome [5] | outcome [6] | Potency [8] | Potency [9] | Potency [10] | Potency [11] | max activation [16] 11.3% | Potency [17] | Potency [13]
active: Potency [12] 33.5 µM

CC(=O)[C@H]1CC[C@H]2[C@@H]3CC[C@H]4C[C@H](O)CC[C@]4(C)[C@H]3C(=O)C[C@]12C
inactive: Potency [2] | Potency [14] | Potency [3] | outcome [4] | outcome [5] | Potency [7] | Potency [8] | Potency [9] | Potency [10] | Potency [11] | Potency [18] | Potency [13]
active: Potency [16] 11.2 µM

CC(C)CP(=S)(S)CC(C)C
inactive: Potency [3] | outcome [4] | outcome [5] | outcome [6] | Potency [7] | Potency [8] | Potency [12] | Potency [13]
active: Potency [15] 0.486 µM | Potency [9] 48.6 µM

CNC(=O)Oc1ccccc1C1OCCO1
inactive: Potency [15] | Potency [2] | Potency [3] | outcome [4] | outcome [5] | outcome [19] | Potency [7] | Potency [8] | Potency [9] | Potency [10] | Potency [11] | Potency [12] | Potency [13]

c1cc2c(c(N3CCNCC3)c1)OCCO2
inactive: Potency [1] | Potency [2] | Potency [14] | Potency [3] | outcome [4] | outcome [5] | outcome [19] | outcome [6] | Potency [7] | Potency [8] | Potency [9] | Potency [10] | Potency [11] | Potency [12] | max activation [16] 6.77% | Potency [17] | Potency [18] | Potency [13]

O=[N+]([O-])c1ccc2c3c(cccc13)CC2
inactive: Potency [2] | Potency [14] | outcome [4] | outcome [5] | outcome [19] | outcome [6] | Potency [8] | Potency [10] | Potency [11] | Potency [13]
active: Potency [15] 24.3 µM | Potency [12] 54.5 µM

CC1=C(C(=O)Nc2ccccc2)S(=O)(=O)CCO1
active: Potency [9] 61.1 µM
inactive: Potency [3] | outcome [4] | outcome [5] | Potency [8] | Potency [10] | Potency [12] | Potency [13]

CC(CC(C#N)(c1ccccc1)c1ccccc1)N(C)C (configuration not stated)
inactive: Potency [1] | outcome [4] | outcome [5] | outcome [19] | Potency [8] | Potency [10] | Potency [11] | Potency [12] | Potency [13]
active: Potency [7] 48.3 µM

[As]#[In]
inactive: Potency [1] | Potency [2] | Potency [14] | Potency [3] | outcome [4] | outcome [5] | outcome [19] | outcome [6] | Potency [8] | Potency [9] | Potency [10] | Potency [11] | Potency [12] | Potency [13]
